# Test results: the supplement of paper PMC7724964
# Experiments:
# Experiment in all cases: phage ELISA signal ratio (GST-PRM binding over GST background); higher = stronger binding of peptide-phage to the PRM
# [1] = target: T1, TOM1L1 1-150 VHS (domain begin residue: 1, domain end residue: 150), O75674
# T1 chain: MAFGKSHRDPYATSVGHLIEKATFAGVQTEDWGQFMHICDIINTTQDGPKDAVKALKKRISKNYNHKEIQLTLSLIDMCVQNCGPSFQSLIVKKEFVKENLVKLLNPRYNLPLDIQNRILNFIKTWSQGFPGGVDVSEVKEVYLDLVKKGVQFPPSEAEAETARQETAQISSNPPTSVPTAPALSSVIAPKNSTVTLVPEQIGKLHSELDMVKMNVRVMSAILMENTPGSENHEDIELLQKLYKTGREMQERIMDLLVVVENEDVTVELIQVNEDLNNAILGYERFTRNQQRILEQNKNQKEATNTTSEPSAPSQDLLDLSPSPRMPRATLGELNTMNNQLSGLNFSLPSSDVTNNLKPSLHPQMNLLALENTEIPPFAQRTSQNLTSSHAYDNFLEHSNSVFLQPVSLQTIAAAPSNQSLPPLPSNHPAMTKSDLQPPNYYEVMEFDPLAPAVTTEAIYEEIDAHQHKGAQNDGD
# Outline: (§1)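 An M13 phage library with randomized hexadecapeptides on the gene-8 major coat protein, each peptide lacking cysteine and flanked by glycine, was selected for five rounds against human peptide recognition domains fused to the C-terminus of glutathione S-transferase (GST) and expressed in 96-well plates. Approximately 48 clones from rounds 4 and 5 went to phage ELISA. The reported value is the ELISA signal on the GST-domain fusion over the signal on GST alone, and positive clones were sequenced.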
# [2] = target: TLN2 312-417 IRS (domain begin residue: 312, domain end residue: 417), Q9Y4G6
# Outline: as §1
# [3] = target: TOM1 1-153 VHS (domain begin residue: 1, domain end residue: 153), O60784
# Outline: as §1
# [4] = target: T2, TOM1L2 1-153 VHS (domain begin residue: 1, domain end residue: 153), Q6ZVM7
# T2 chain: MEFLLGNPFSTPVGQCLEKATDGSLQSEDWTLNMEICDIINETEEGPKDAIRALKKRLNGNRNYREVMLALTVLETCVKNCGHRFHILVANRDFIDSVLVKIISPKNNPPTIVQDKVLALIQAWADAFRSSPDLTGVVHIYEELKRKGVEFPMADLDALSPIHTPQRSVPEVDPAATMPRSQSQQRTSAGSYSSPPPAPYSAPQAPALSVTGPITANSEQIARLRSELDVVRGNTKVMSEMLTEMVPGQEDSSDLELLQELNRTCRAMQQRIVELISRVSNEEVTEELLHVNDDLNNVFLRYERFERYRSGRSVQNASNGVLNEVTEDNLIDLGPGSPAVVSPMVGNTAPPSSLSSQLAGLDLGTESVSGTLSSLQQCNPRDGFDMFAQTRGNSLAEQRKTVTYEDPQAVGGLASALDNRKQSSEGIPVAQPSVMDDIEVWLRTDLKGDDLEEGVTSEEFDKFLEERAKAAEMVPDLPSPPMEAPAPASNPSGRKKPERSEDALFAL
# Outline: as §1
# [5] = target: T3, TERF1 58-268 TRF (domain begin residue: 58, domain end residue: 268), P54274
# T3 chain: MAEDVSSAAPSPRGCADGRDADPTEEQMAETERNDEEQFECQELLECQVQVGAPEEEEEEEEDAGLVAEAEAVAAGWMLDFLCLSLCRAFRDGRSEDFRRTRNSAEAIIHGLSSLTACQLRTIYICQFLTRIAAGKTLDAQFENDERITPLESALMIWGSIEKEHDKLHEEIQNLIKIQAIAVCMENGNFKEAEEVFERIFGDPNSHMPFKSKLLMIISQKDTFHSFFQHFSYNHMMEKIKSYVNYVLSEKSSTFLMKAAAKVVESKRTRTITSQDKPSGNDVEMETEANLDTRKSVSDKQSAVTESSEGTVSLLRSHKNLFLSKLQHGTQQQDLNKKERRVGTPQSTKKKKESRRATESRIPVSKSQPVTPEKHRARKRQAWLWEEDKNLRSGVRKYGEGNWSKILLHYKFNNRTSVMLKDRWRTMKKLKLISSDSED
# Outline: as §1
# [6] = target: T4, TDRD1 261-449 TUDOR (domain begin residue: 261, domain end residue: 449), Q9BXT4
# T4 chain: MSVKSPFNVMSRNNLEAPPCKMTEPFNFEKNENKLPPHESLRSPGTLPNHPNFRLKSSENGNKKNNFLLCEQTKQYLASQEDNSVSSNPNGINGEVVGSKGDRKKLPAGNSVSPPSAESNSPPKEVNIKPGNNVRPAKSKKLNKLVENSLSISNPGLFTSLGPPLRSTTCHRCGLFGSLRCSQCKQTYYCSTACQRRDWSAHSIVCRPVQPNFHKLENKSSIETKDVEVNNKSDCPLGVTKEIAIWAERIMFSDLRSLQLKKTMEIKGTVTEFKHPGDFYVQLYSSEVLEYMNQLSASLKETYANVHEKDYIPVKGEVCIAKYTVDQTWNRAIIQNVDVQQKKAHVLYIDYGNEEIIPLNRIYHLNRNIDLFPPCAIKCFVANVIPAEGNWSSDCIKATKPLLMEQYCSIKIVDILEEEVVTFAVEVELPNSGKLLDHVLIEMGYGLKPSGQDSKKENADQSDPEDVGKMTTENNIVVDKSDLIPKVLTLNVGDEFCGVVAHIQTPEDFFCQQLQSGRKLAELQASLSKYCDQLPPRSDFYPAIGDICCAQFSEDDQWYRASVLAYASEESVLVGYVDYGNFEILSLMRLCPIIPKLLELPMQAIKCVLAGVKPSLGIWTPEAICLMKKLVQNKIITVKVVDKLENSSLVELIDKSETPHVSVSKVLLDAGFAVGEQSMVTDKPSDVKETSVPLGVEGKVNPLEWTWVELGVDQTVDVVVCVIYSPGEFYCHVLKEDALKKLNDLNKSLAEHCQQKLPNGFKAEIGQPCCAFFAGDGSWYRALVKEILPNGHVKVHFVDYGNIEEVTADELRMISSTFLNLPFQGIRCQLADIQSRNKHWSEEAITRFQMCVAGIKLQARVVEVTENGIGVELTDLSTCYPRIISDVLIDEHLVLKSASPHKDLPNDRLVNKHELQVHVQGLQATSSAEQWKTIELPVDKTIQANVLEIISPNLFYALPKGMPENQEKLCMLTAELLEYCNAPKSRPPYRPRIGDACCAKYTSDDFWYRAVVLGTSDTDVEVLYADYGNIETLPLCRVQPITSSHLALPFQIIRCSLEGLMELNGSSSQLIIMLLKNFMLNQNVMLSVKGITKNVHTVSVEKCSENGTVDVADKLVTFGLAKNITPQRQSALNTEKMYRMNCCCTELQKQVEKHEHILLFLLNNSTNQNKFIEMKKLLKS
# Outline: as §1
# [7] = target: TLN1 309-401 IRS (domain begin residue: 309, domain end residue: 401), Q9Y490
# Outline: as §1
# [8] = target: T5, TRIM11 268-461 SPRY (domain begin residue: 268, domain end residue: 461), Q96F44
# T5 chain: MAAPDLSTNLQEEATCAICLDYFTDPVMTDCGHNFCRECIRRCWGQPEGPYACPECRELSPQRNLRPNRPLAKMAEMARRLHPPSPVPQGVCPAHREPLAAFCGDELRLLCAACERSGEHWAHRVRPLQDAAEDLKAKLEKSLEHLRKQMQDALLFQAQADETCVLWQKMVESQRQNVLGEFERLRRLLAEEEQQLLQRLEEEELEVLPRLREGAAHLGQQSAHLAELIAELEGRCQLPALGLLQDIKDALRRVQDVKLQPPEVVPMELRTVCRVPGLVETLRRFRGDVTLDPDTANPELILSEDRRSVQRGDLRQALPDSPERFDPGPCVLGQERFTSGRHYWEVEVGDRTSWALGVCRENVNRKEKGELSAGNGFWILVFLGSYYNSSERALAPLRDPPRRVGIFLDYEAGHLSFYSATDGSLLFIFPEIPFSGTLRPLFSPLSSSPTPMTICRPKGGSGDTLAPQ
# Outline: as §1
# [9] = target: T6, TCEA2 231-299 TFIIS_C (domain begin residue: 231, domain end residue: 299), Q15560
# T6 chain: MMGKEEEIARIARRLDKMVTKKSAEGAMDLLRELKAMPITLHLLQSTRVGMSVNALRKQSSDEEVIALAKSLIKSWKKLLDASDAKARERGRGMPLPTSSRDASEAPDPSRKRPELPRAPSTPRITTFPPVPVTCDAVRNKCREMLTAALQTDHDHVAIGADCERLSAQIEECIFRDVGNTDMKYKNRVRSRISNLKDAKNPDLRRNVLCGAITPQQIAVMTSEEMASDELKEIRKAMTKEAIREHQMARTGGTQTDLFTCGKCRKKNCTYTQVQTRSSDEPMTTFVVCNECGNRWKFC
# Outline: as §1
# [10] = target: T7, TRIM10 292-481 SPRY (domain begin residue: 292, domain end residue: 481), Q9UDY6
# T7 chain: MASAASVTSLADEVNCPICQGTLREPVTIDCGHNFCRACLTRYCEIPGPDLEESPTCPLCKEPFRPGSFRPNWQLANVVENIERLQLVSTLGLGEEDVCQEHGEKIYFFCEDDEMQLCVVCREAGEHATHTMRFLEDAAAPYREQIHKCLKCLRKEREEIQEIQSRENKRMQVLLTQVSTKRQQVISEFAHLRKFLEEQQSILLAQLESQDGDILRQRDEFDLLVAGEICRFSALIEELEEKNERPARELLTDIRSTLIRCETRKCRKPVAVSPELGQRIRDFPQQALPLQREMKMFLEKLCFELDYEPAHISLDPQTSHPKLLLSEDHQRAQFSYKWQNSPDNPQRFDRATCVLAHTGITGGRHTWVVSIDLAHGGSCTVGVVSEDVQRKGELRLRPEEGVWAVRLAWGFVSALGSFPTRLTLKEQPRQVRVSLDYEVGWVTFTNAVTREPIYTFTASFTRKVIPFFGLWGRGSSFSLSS
# Outline: as §1
# TLN2 312-417 IRS (domain begin residue: 312, domain end residue: 417), Q9Y4G6, sequence (Q9Y4G6 whole entry): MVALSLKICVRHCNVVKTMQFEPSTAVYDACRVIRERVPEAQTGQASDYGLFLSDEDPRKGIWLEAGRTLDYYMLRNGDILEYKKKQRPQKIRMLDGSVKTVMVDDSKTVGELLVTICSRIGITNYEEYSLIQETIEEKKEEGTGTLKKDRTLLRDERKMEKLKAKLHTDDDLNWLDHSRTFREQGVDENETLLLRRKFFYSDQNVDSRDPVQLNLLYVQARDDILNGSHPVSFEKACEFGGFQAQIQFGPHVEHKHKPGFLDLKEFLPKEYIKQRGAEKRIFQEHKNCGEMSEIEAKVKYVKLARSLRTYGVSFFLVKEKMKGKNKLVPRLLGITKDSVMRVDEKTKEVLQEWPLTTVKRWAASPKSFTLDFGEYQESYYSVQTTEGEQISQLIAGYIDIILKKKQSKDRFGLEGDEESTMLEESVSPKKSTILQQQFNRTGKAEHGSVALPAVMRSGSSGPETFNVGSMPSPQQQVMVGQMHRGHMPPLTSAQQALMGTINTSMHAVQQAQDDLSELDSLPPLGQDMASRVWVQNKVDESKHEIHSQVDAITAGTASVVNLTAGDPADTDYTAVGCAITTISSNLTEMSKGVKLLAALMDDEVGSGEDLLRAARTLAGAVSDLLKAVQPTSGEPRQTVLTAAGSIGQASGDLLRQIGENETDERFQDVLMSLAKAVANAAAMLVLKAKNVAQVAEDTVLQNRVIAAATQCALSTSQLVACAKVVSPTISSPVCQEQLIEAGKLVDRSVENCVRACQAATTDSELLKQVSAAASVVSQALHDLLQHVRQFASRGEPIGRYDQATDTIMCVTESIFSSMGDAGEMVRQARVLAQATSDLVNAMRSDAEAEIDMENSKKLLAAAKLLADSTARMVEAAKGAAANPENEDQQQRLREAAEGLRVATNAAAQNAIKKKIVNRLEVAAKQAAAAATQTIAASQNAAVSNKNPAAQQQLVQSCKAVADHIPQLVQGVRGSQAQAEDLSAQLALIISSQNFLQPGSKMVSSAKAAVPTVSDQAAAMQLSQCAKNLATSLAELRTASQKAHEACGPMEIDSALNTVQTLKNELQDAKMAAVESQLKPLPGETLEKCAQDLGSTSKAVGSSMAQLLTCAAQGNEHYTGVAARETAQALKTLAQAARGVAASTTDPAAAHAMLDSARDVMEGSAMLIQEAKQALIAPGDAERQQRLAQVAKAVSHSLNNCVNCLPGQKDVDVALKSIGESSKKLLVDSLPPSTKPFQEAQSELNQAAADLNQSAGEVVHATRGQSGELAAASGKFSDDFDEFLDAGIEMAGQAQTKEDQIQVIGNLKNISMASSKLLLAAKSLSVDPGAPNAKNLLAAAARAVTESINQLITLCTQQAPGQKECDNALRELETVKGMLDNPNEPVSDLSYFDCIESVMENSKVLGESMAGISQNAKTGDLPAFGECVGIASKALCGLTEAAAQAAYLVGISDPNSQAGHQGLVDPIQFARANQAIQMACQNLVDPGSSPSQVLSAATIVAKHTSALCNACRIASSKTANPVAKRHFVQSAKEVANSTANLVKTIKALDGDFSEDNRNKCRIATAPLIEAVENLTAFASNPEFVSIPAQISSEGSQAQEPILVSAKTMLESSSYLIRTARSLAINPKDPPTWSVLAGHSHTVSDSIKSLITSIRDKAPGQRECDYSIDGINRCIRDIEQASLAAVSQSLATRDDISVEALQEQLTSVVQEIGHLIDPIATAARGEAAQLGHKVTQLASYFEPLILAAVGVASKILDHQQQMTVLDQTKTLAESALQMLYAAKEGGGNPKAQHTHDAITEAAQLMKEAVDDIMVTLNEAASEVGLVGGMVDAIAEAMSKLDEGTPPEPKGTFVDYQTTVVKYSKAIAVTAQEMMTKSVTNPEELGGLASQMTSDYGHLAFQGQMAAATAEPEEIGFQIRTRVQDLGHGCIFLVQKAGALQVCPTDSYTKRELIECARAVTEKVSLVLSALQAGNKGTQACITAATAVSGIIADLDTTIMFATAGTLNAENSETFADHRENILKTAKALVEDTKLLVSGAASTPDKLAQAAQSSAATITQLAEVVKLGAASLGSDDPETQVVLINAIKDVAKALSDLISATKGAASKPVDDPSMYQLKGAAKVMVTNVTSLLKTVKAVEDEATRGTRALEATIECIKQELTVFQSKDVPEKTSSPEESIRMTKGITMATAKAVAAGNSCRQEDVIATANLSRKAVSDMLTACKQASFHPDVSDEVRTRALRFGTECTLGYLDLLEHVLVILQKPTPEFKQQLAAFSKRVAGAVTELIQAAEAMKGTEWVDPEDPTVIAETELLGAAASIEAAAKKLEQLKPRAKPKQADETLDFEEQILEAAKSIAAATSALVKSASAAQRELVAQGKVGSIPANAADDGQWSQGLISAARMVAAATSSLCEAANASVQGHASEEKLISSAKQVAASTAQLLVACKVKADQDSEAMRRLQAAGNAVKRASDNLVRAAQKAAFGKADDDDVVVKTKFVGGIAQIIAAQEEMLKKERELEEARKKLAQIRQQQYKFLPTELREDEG
# TOM1 1-153 VHS (domain begin residue: 1, domain end residue: 153), O60784, sequence (O60784 whole entry): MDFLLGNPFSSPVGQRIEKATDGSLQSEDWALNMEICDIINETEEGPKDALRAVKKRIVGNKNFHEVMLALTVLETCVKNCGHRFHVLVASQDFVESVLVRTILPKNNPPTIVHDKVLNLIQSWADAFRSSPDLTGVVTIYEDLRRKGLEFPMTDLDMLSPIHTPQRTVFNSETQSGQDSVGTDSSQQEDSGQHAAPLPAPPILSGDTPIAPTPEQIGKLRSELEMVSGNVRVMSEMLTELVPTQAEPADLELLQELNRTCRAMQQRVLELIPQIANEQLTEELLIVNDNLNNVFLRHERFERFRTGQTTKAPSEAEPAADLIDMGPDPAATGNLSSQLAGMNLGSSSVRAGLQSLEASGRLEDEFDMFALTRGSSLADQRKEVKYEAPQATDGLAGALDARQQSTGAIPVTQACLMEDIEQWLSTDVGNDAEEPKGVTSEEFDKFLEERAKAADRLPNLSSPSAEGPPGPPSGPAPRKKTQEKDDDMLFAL
binder,measurement,setting,value
FVDWDIPSWWFQQVTS,phage ELISA signal ratio,[1],15.1
WTASQYWVYEDGFIPG,phage ELISA signal ratio,[2],23.7
QVWWEAYEKRLHVETE,phage ELISA signal ratio,[3],8.09
LPPHWFDEMYSITAMY,phage ELISA signal ratio,[4],7.51
IEWEWLDSKEWWPKEF,phage ELISA signal ratio,[1],32.5
LGHTTAEMIDYMELQW,phage ELISA signal ratio,[5],15.3
DMLDWSWTEEVELWFQ,phage ELISA signal ratio,[1],24.5
EMHWMDIWDSLLPESK,phage ELISA signal ratio,[6],7.87
DMVWTNSFLHSHSQLV,phage ELISA signal ratio,[2],19.5
QTPLEAFWEAYDSISW,phage ELISA signal ratio,[4],23.1
YQMSWMPSEIWWLNYV,phage ELISA signal ratio,[1],9.38
EFTMNWQYPTQYNFIQ,phage ELISA signal ratio,[7],15.3
GLASYFADNYHLIFSE,phage ELISA signal ratio,[4],22.4
PWWLEYEMPITRESPV,phage ELISA signal ratio,[3],4.45
NENGSYEEHLAWTWGF,phage ELISA signal ratio,[2],17.6
QFFLFQSAPSWVLQPI,phage ELISA signal ratio,[8],13.8
VENVYYGPYQWEGSFQ,phage ELISA signal ratio,[2],15.4
NQDRVWVGNSAFKSPD,phage ELISA signal ratio,[2],22
EQWTWEPMWEWMTITD,phage ELISA signal ratio,[9],5.86
DRKLSQQELALWAYII,phage ELISA signal ratio,[4],27.7
IEIPWTQEFIQHWTQG,phage ELISA signal ratio,[4],18.4
ELWQHWDMWNVEEPEF,phage ELISA signal ratio,[6],7.88
QHDWAPSYLWWDEWTM,phage ELISA signal ratio,[1],20.5
WNQWQEWTTDHGVLLE,phage ELISA signal ratio,[6],7.12
PFTYYSSEMYPWYIFG,phage ELISA signal ratio,[8],11.1
WEDGWLIPNAQDFQGM,phage ELISA signal ratio,[10],3.64
MEWVEVYTKTDYAFPP,phage ELISA signal ratio,[2],17.8
LEWTWYDTWTWPEESQ,phage ELISA signal ratio,[1],22
